Measurements published in PubChem BioAssay AID1445 (SRMLSC, 2008).
The campaign covered roughly 220,000 compounds. About 910 (0.41%) were called active. The sample as a whole holds a higher share of actives than the screen did. Measured potencies and affinities stand elsewhere. Values without a mark were called inactive.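 How the source made its calls: active means primary inhibition above the hit cutoff, then over 50% inhibition at one or more dose response concentrations (cut at about 23% in these data, passing the limit was not always enough); inconclusive means conflicting primary data, or primary hits not chosen for dose response; inactive means low primary inhibition, or under 50% at every dose.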

Target: Aminopeptidase N (Plasmodium falciparum (isolate 3D7)) (UniProt O96935)
Experiment: malaria alanyl aminopeptidase activity blockers – biochemical, fluorogenic H-Leu-NHMec substrate, 1536-well (AID 1445);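 further: plate controls were DMSO full reaction for no effect and no enzyme background for full effect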
Conditions: recombinant M1AAP, H-Leu-NHMec fluorogenic kinetic assay; at 30 µM, active compounds read high unless noted

Sequence of Aminopeptidase N (Plasmodium falciparum (isolate 3D7)) (O96935 whole entry, looked up): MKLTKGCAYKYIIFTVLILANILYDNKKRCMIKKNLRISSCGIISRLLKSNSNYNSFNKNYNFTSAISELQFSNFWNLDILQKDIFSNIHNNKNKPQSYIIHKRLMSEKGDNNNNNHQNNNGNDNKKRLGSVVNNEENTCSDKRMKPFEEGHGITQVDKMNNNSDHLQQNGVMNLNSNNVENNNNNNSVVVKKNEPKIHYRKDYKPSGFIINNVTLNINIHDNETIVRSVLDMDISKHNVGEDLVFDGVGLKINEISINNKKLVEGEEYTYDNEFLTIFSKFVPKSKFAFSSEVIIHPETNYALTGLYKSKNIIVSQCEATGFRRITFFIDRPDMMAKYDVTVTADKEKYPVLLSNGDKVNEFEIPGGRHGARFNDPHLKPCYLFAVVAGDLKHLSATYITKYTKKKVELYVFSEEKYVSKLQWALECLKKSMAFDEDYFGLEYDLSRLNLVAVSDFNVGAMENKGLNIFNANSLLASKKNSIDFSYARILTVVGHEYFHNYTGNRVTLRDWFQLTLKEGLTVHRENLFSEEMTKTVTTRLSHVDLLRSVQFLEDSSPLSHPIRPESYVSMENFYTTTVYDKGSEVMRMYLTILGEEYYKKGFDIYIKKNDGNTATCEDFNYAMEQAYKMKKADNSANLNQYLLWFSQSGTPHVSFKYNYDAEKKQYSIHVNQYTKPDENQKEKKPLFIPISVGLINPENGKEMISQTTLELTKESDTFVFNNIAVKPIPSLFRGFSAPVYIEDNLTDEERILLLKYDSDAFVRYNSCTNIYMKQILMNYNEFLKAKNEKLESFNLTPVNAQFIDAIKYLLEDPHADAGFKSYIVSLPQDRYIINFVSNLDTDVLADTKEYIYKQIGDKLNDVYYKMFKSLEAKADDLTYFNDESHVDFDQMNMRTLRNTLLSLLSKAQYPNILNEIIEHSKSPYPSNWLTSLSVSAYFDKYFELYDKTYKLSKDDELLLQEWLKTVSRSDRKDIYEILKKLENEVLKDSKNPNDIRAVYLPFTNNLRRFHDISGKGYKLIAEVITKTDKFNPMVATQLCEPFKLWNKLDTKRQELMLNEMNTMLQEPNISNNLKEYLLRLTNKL

Structure (SMILES): COc1ccc(C(C)=O)cc1CSc1nncn1C
- inhibition: 4.42%

Structure (SMILES): Cc1ccccc1OCCCC(=O)Nc1ccccc1C(F)(F)F
- inhibition: -2.79%

Structure (SMILES): CCc1cc(=O)oc2cc(C)c(CN3CCCCC3)c(O)c12
- inhibition: 13.8%

Structure (SMILES): CN1C(=O)/C(=N/OC(=O)c2ccccc2)c2ccccc21
- inhibition: -0.99%

Structure (SMILES): CC(=O)Nc1ccc(NS(=O)(=O)c2cc([N+](=O)[O-])ccc2C)cc1
- inhibition: 2.22%

Structure (SMILES): CC(=O)c1ccc(NC(=O)CSc2nnc(-c3ccco3)c(-c3ccco3)n2)cc1
- inhibition: 9.65%

Structure (SMILES): CC(C)C(C)NC(=O)CSc1nc2scc(-c3ccco3)c2c(=O)n1-c1ccccc1 (stereo not drawn)
- inhibition: 4.78%

Structure (SMILES): N#Cc1c(NC(=O)CSc2nnc(-c3ccccc3)o2)sc2c1CCCC2
- inhibition: 21.3%

Structure (SMILES): O=C(O)COc1ccccc1C(Nc1ccccn1)c1cc(Cl)c2cccnc2c1O (stereo not drawn)
- inhibition: 23.1%

Structure (SMILES): O=C(O)c1c2c(nc3ccc(S(=O)(=O)N4CCC(C(=O)N5CCCCC5)CC4)cc13)CCCC2
- inhibition: 4.87%

Structure (SMILES): C=C1c2ccccc2NC(=O)N1c1ccc(C)cc1
- inhibition: -1.9%

Structure (SMILES): Cc1ccccc1C(=O)N1CCN(c2ccc(NC(=O)c3cccnc3)cc2)CC1
- inhibition: 1.42%

Structure (SMILES): O=C(Cn1cncn1)N/N=C/c1ccncc1
- inhibition: -2.16%

Structure (SMILES): O=C(Nc1nc(-c2cc3ccccc3oc2=O)cs1)c1ccco1
- inhibition: 13.4%

Structure (SMILES): Cc1[nH]c2ccccc2c1/C=N/Nc1cccc(C(=O)O)c1
- inhibition: 11.9%

Structure (SMILES): COc1ccc(NC(=O)c2cnc(C)cn2)c2ncccc12
- inhibition: 1.63%

Structure (SMILES): Cc1cc(C(=O)Nc2sc3c(c2C#N)CCCC3)no1
- inhibition: 8.77%

Structure (SMILES): O=C1CC(N(Cc2ccco2)C(=O)Nc2ccc(F)cc2)C(=O)N1c1ccc(F)cc1 (stereo not drawn)
- inhibition: 23.6% (active)

Structure (SMILES): Cc1ccc(S(=O)(=O)Nc2nc3n(n2)C(c2ccc(Cl)cc2)CC(=O)N3)cc1 (stereo not drawn)
- inhibition: 4.26%

Structure (SMILES): CCOC(=O)C1ON2CCCCC2C1(O)C(F)(F)F (stereo not drawn)
- inhibition: 4.11%

Structure (SMILES): CCOC(=O)Cc1nnc(NC(=O)CSc2nnc3c4ccccc4n(C(C)C)c3n2)s1
- inhibition: 10.5%

Structure (SMILES): N#Cc1nc(COc2ccc(-c3ccccc3)cc2)oc1NCCCN1CCOCC1
- inhibition: -3.18%

Structure (SMILES): CCOC(=O)c1oc2ccccc2c1CN1CCN(C)CC1
- inhibition: 0.88%

Structure (SMILES): CN1CCN(Cc2nc3ccccc3c(=O)n2Cc2nc(-c3ccc4ccccc4c3)cs2)CC1
- inhibition: -1.75%

Structure (SMILES): CCn1c(NC(=O)c2ccccc2)c(-c2cccs2)c(=O)c2ccccc21
- inhibition: 7.57%

Structure (SMILES): O=C(NCc1cccnc1)c1cc([N+](=O)[O-])ccc1N1CCOCC1
- inhibition: 4.23%

Structure (SMILES): CCCCc1cc(=O)oc2cc(OCc3cc(OC)c(OC)c(OC)c3)c(Cl)cc12
- inhibition: -3.71%

Structure (SMILES): O=C(CN1CCC(NC(=O)c2ccccc2F)CC1)NCc1ccc(F)cc1
- inhibition: 27.4% (active)

Structure (SMILES): NC(=O)C1CCCN(C(=S)Nc2ccccc2)C1 (stereo not drawn)
- inhibition: 0.97%

Structure (SMILES): N#CCSc1nnc(Cc2cccs2)n1C1CCCCC1
- inhibition: 1.61%

Structure (SMILES): Cc1[nH]nc2c1C(c1ccc(-c3ccc(Cl)cc3)o1)C(C#N)=C(N)O2 (stereo not drawn)
- inhibition: -0.1%

Structure (SMILES): CCN(CC)c1ccc(NC(=O)c2cccnc2)c(C)c1
- inhibition: 3.17%

Structure (SMILES): CC(=O)c1ccc(OC(C)C)c(CSc2nc(O)cc(=O)[nH]2)c1
- inhibition: 36.7%

Structure (SMILES): CC(=O)Nc1ccc(S(=O)(=O)Nc2nc3ccccc3nc2Nc2ccc(O)cc2)cc1
- inhibition: 29.4%

Structure (SMILES): COC(=O)c1cc(NS(=O)(=O)c2ccc3c(c2)CCC(=O)N3)cc(C(=O)OC)c1
- inhibition: 8.87%

Structure (SMILES): CC1=NNC(=O)C1Oc1ccccc1 (stereo not drawn)
- inhibition: 3.86%

Structure (SMILES): O=S(=O)(Nc1nc2ccccc2nc1Nc1ccc2c(c1)OCO2)c1ccccc1
- inhibition: 33.5%

Structure (SMILES): COc1ccc(OCCSc2nc3ccccc3c(=O)[nH]2)cc1
- inhibition: 2.2%

Structure (SMILES): Fc1ccccc1-c1nc2nc3ccccc3nc2n1CC1CCCO1 (stereo not drawn)
- inhibition: 14.5%

Structure (SMILES): O=C(Cc1cccs1)Nn1c(Cc2cccs2)nc2ccccc2c1=O
- inhibition: 10.8%

Structure (SMILES): CCCCC(CCC(=O)Nc1ccccc1C(=O)OCC)C(=O)O (stereo not drawn)
- inhibition: 0.91%

Structure (SMILES): CCN(CC)S(=O)(=O)c1ccc(C)c(NC(=O)c2cc(C)oc2C)c1
- inhibition: 3.95%

Structure (SMILES): O=C(O)CCC(=O)N(Cc1ccco1)C1CC(=O)N(c2ccccc2)C1=O (stereo not drawn)
- inhibition: 7.06%

Structure (SMILES): CCOC(=O)N1CCN(c2c(NCc3ccccc3OC)c(=O)c2=O)CC1
- inhibition: 1.73%

Structure (SMILES): CCOC(=O)N1CCN(c2c(NCc3ccc(Cl)cc3)c(=O)c2=O)CC1
- inhibition: 5.09%

Structure (SMILES): COc1ccc(C(=O)N/N=C/c2cc3ccccc3[nH]c2=O)cc1
- inhibition: 6.42%

Structure (SMILES): COc1cc2ccccc2cc1C(=O)NC(=S)Nc1cccc(C(=O)O)c1C
- inhibition: 8.01%

Structure (SMILES): COCCNC(=S)N1CCc2cc(OC)c(OC)cc2C1COc1ccc(C(C)C)cc1 (stereo not drawn)
- inhibition: 15.1%
